Each compound was assayed against Torsin-1A-interacting protein 2 (Homo sapiens) (UniProt Q8NFQ8) (assay: small molecules binding lysate-expressed LULL1 – cell lysate, human LULL1 lysate, 635/667 nm fluorescence, primary screen (AID 1092;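 note: probe is lysate of COS7 cells overexpressing human LULL1; score merges per-feature 667 nm fluorescence with signal-to-noise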)). Details: small-molecule microarray, hLULL1 lysate binding, 635 nm fluorescence; higher = more signal.
Chain of Torsin-1A-interacting protein 2 (Homo sapiens) (Q8NFQ8 whole entry, looked up): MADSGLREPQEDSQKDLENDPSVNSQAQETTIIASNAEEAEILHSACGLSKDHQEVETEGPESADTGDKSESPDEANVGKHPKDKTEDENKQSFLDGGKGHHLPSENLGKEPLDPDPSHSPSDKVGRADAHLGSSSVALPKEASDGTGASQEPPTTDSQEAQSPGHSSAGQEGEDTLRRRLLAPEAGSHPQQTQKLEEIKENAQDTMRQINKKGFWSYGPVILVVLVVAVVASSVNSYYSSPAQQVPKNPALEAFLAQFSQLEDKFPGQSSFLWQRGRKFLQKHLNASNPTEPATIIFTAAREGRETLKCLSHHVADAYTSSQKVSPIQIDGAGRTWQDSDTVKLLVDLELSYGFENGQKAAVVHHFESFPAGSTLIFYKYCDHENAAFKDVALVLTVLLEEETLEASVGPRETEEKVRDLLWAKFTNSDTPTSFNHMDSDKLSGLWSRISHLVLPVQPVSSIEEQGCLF
O=c1cccc(CCc2ccccc2)o1 showed a composite z-score of 1.8. COc1ccc([Si](C)(C)[C@H]2[C@H](CCn3cc(CCO)nn3)O[C@@]3(C(=O)N(Cc4ccc(N5CCOC5=O)cc4)c4ccccc43)[C@@H]2C)cc1 showed a composite z-score of 1.31. C=CC[C@@H](OC(=O)Nc1ccc(OC)cc1)c1ccc(O)c2ccccc12 was tested, and the composite z-score was 2.28. For CC(c1ccccc1)C(O)C1C=CC2C(=O)NC(=O)C2N1Nc1ccccn1 (stereo unspecified), the composite z-score was 1.52. CC(C)CNC(=O)[C@@H]1c2ccccc2C(=O)N(Cc2cc(C(F)(F)F)cc(C(F)(F)F)c2)[C@H]1c1ccc(CO)cc1 was tested, and the composite z-score was 0.557. C[C@]1(C(=O)NCc2ccccc2)c2ccccc2C(=O)N(Cc2cc(F)cc(C(F)(F)F)c2)[C@H]1c1ccc(CO)cc1 gave a composite z-score of 2.68. O=C1O[C@H](c2ccccc2)[C@H](c2ccccc2)N2[C@H]1[C@@H](C(=O)Nc1nc3ccccc3s1)[C@]1(C(=O)Nc3ccccc31)[C@H]2c1ccc(O)cc1 was tested, and the composite z-score was 2.74. In the case of CN(C)CCCNC(=O)[C@@]1(Cc2ccccc2I)c2ccccc2C(=O)N(Cc2ccccc2C(F)(F)F)[C@H]1c1ccc(CO)cc1, the composite z-score is reported as 3.45. CCCCCN1CC=CC23O[C@@H]4C=CCOC(=O)[C@@H]4[C@H]2C(=O)N(CCCO)[C@@H]3C1=O (stereo partly specified) gave a composite z-score of 3.5. C=C(CCCC)/C(=C/C[C@H](OC(C)=O)c1ccc(CO)o1)c1cnc2ccccc2c1 gave a composite z-score of 1.46. Work on CC(C)NC(=O)[C@@]1(Cc2ccccc2I)c2ccccc2C(=O)N(Cc2ccccc2)[C@H]1c1ccc(CO)cc1 yielded a composite z-score of 2.91. In the case of O=C1C2C=CC(C(O)c3ccc(B(O)O)cc3)N(Nc3ccccc3)C2C(=O)N1c1ccccc1 (stereo unspecified), the composite z-score is reported as 0.935. O=C1C[C@]2(c3ccc([N+](=O)[O-])cc3)C(=O)N(CC(F)(F)F)c3cc(CO)ccc3[C@H]2N1CC12CC3CC(CC(C3)C1)C2 was tested, and the composite z-score was 2.49. With N#Cc1ccc(NN2C(C(O)c3cccs3)C=CC3C(=O)N(c4ccccc4)C(=O)C32)cc1 (stereo unspecified) the composite z-score was 3.35. COCCOC(=O)N1C(=O)[C@@]2(c3cc(C#CCNC(N)=O)ccc31)[C@H](C(=O)N1CCc3cc(OC)c(OC)cc3C1)[C@H]1C(=O)O[C@H](c3ccccc3)[C@H](c3ccccc3)N1[C@@H]2c1ccc(OCCO)cc1 gave a composite z-score of 0.277. CC(=O)Nc1cc(Br)ccc1C(=O)O was tested, and the composite z-score was 1.33. For C=CCOC(=O)[C@@H]1[C@H]2C(=O)O[C@H](c3ccccc3)[C@H](c3ccccc3)N2[C@H](c2ccc(OCCOC(=O)[C@@H]3C[C@@H]4C(=O)N[C@@H](Cc5ccccc5)C(=O)N4[C@@H]3c3cccc(OCCO)c3)cc2)[C@@]12C(=O)Nc1ccc(I)cc12, the composite z-score was 1.83. [N-]=[N+]=NCc1ccccc1C[C@]1(C(=O)O)N=C(c2ccc(OCCCO)cc2)O[C@H]1c1ccccc1CN=[N+]=[N-] showed a composite z-score of 3.25. NCCCCCNC(=O)[C@H]1C[C@H]2C(=O)NCC(=O)N2[C@H]1c1cccc(OCCO)c1 showed a composite z-score of 2.34. With COc1cc2c(cc1OC)CN(C(=O)[C@@H]1[C@H]3C(=O)O[C@H](c4ccccc4)[C@H](c4ccccc4)N3[C@H](c3ccccc3OCCO)[C@@]13C(=O)Nc1ccc(C#CCNC(N)=O)cc13)CC2 the composite z-score was 2.61. Work on C=C(COC)C(=O)CC[C@H](OC(C)=O)c1cccc(OCCO)c1 yielded a composite z-score of 0.118. CCOC(=O)C[C@H]1[C@H](OC(=O)Cc2ccc3c(c2)OCO3)[C@@H](NC(=O)C2CCCCC2)c2cc(OCCCO)ccc2N1C(=O)Cc1ccc(OC)cc1 gave a composite z-score of 1.89. COCCOC(=O)N1C(=O)[C@@]2(c3cc(C#CCNC(N)=O)ccc31)[C@H](c1ccc(OCCO)cc1)N1[C@H](c3ccccc3)[C@H](c3ccccc3)OC(=O)[C@H]1[C@@H]2C(=O)N1CCc2cc(OC)c(OC)cc2C1 gave a composite z-score of 0.816. For COCCOC(=O)N1C(=O)[C@@]2(c3cc(C#CC4(O)CCCCCC4)ccc31)[C@H](C(=O)N1CCCCCCC1)[C@H]1C(=O)O[C@H](c3ccccc3)[C@H](c3ccccc3)N1[C@@H]2c1ccccc1OCCO, the composite z-score was 3.22. C=C(COC)/C(=C/C[C@H](OC(=O)c1ccncc1)c1cccc(OCCO)c1)c1cc(C(=O)OC)ccc1OC was tested, and the composite z-score was 1.95. COc1c(C)cc(-c2cc3c(c(-c4ccc(Oc5ccccc5)cc4)n2)[Si](C(C)C)(C(C)C)OC3)cc1C gave a composite z-score of 0.0255. CCOC(=O)C1=CCC(c2ccc(C#N)cc2)N(S(=O)(=O)c2ccc(C)cc2)C1 (stereo unspecified) gave a composite z-score of 2.64. With CCOC(=O)C1=C[C@@H](C(C)C)N(S(=O)(=O)c2ccc(C)cc2)[C@H]1c1ccc(C(C)C)cc1 the composite z-score was 3.02. For CCOC(=O)C1=CCC(C(C)(C)C)N(S(=O)(=O)c2ccc(C)cc2)C1 (stereo unspecified), the composite z-score was 3.3. CCCCC=C[C@@H](NC(=O)c1ccco1)c1ccccc1 was tested, and the composite z-score was 0.539. CC(C)(C)N1CC=CC23O[C@@H]4C=CCOC(=O)[C@@H]4[C@H]2C(=O)N(CCCCCO)[C@@H]3C1=O (stereo partly specified) gave a composite z-score of 0.735. For O=C1C=CC(=O)[C@@H]2CC(COc3ccccc3)=C3[C@@H](CCc4ccccc4)OB(O)C[C@@H]3[C@H]12, the composite z-score was -0.188. With Cc1ccccc1C(O)C1C=CC2C(=O)N(C)C(=O)C2N1N1CCCCC1 (stereo unspecified) the composite z-score was 3.18. CCOC(=O)C[C@H]1[C@H](OC(=O)c2ccc(C(=O)c3ccccc3)cc2)[C@@H](NC(=O)C2CCCCC2)c2cc(OCCCO)ccc2N1C(=O)c1ccccc1 was tested, and the composite z-score was 2.04. Work on Cc1ccc(S[C@]2(C(=O)NCC(C)C)CC(=O)N(Cc3ccccc3Cl)[C@@H]2c2ccc(CO)cc2)cc1 yielded a composite z-score of 0.294. Work on COc1cccc(C(=O)O[C@H]2CC[C@]3(C)C4=C(CCC3C2(C)C)[C@]2(C)CC[C@H]([C@H](C)CCCC(C)C)[C@@]2(C)CC4)c1 (stereo partly specified) yielded a composite z-score of 0.385.
